# According to PubChem BioAssay AID485297 (National Center for Advancing Translational Sciences (NCATS), 2010):
# In all, about 320,000 compounds went through this assay and about 9,100 (2.8%) were called active. Another 3% or so got no clear call; they are omitted. The full list was thinned out, with actives kept by preference. Unmarked numbers belong to inactive results. Calls follow the shape of the dose curve; as a rule, active = well fitted activation curve with a large enough effect; inconclusive = small, poorly fitted or top-dose-only effect; inactive = no such curve, though single readings can be large or run the other way.
# Assay: qHTS Assay for Rab9 Promoter Activators; also: nearly all actives have a fitted effect of over 60% in size; as to activation, negative = inhibition: % of control where 0% means no effect
# Settings: Huh7 Rab9 promoter-luciferase reporter, luminescence, 24 h; series mostly up to 9.22 µM; activation, negative = inhibition: at the top concentration
# Text: NIH Chemical Genomics Center [NCGC] NIH Molecular Libraries Probe Production centers Network [MLPCN] MLPCN Grant: MH089537-01 Assay Submitter (PI): Yiannis A. Ioannou NCGC Assay Overview: Niemann Pick Type C (NPC) is a rare neurodegenerative lipidosis that is characterized by lipid storage in the endosomal/lysosomal system. Treatment modalities for this devastating disease are currently non-existent due to the severe obstacles associated with accessing the central nervous system with proteins or genes (Ioannou, 2000). We have developed a new paradigm, termed "Orphan Receptor Bypass Therapy" (ORByT), to address these disorders. This paradigm posits the existence of endogenous "suppressor" proteins whose expression can dramatically improve LSD pathogenesis. The goal is the identification/discovery of small chemical compounds that can modulate the expression of these proteins and provide a new treatment modality for these devastating disorders. One such protein whose overexpression reverses aspects of the NPC phenotype is Rab9. We have developed and optimized a cell based luciferase reporter assay in 1536 well format for the identification of up-regulators of the Rab9 promoter.
# The Rab9 promoter is cloned in front of the luciferase reporter gene, therefore […] promoter activation results in luciferase expression. Frozen stock of the Rab9 promoter transfected Huh7 cells were obtained from the laboratory of Dr. Yiannis Ioannou (The Mount Sinai School of Medicine, New York, NY). Cells were propagated and maintained at NCGC in medium containing RPMI-1640 supplemented with 10% FBS, 2mM L-glutamine, and 50ug/ml penicillin/streptomycin. Cells were harvested in and plated for assays in OP-MEM I reduced-serum medium supplemented with 10% FBS. The Amplite luciferase reporter gene assay kit was purchased from ABD Bioquest and prepared/stored according to manufacturers recommendations. qHTS Assay Setup: 1.Dispensed 5ul of Huh7 cells stably expressing Rab9-luciferase at a density of 1500 cells per well 1536-well plates. 2.Incubate cells at 37C, 5% CO2, and 95% humidity for 2 hours. 3.Transferred 23nl per well of compound in DMSO solution. 4.Incubated at 37C, 5% CO2, and 95% humidity for 24 hours. 5.Dispensed 3ul per well of Amplite reagent(ABD Bioquest) per well. 6.Incubate at ambient for 10 minutes. 7.Read using the luminescence protocol on the ViewLux plate reader (Perkin Elmer).
# Potency is read from the fitted curve at half-maximal effect.
Compound,"activation, negative = inhibition",Potency
CC(C)C(NC(=O)c1c(F)cccc1F)C(=O)NCc1ccncc1 (stereo unspecified),-1.51%,
Cc1ccc(S(=O)(=O)Cc2cc(-c3ccc(Cl)cc3)no2)cc1,-2.55%,
Cc1cccc(C)c1OCCN1CCOCC1,1.22%,
CC(=O)Nc1cccc(-c2nc3ccccc3s2)c1C,11%,
Cc1ccc(N(CC(=O)NCC2CCCO2)C(=O)CNS(=O)(=O)c2ccc(Cl)cc2)cc1 (stereo unspecified),3.13%,
COc1ccc2nc(NC(=O)c3ccc(Br)s3)sc2c1,,2.24 µM (active)
Cc1cc(C(=O)OCC(=O)Nc2nnc(C(C)C)s2)c2ccccc2n1,1.65%,
O=C(Nc1cccc(Cl)c1N1CCOCC1)c1ccc2c(c1)OCCO2,-2.62%,
Cc1cccc(NC(=O)c2ccc3ccccc3n2)n1,,3.16 µM (active)
O=C(CCC(=O)c1ccccc1)NCc1cccc(C(F)(F)F)c1,3.01%,
Cc1ccccc1Nc1nc(-c2cccnc2)cs1,,2 µM (active)
CCOC(=O)c1ccc(NC(=O)Cc2cccs2)cc1,,4.47 µM (active)
COc1cc(OC)cc(C(=O)Nc2nnc(SCC(=O)NCC3CCCO3)s2)c1 (stereo unspecified),1.89%,
O=C(NCCC1=CCCCC1)c1ccc(-n2cncn2)cc1,,3.16 µM (active)
COc1ccccc1C(=O)NCCC(=O)NC1=NCCS1,0.791%,
NC(=O)C1CCN(C(=O)c2ccc(F)c(S(=O)(=O)N3CCOCC3)c2)CC1,0.968%,
O=C(NCc1cccnc1)c1cccc(-c2cc3ccccc3oc2=O)c1,-2.68% [at 1.84 µM],
Clc1ccc(-c2ncc3ccccn23)c(Cl)c1,-3.01%,
O=C(NNc1ccccn1)c1ccc(Cl)nc1,-6.69%,
CSc1ccccc1C(=O)OCC(=O)N1CCN(C(C)=O)CC1,10.5%,
O=C(NCCc1c[nH]c2ccccc12)c1cccc(Br)c1,-1.43% [at 1.84 µM],
S=C(NCc1cccnc1)Nc1ccc(Cl)cc1Cl,2%,
Cc1cnc(C(=O)OCC(=O)N2CCc3ccccc32)cn1,5.77%,
CC(=O)Nc1ccc(Nc2cc(C)nc(Nc3ccc(NC(C)=O)cc3)n2)cc1,6.88%,
CCOc1ccc(-n2c(SCC(N)=O)nnc2-c2ccco2)cc1,0.124%,
O=C(CCS(=O)(=O)Cc1ccccc1)Nc1ccc2c(c1)OCCO2,-1.29%,

Compound,"activation, negative = inhibition",Potency
O=C1c2ccccc2C(=O)N1CCC#Cc1ccc2cc(C3(O)CCCCC3)oc(=O)c2c1,-4.71%,
O=c1ccc(S(=O)(=O)N2CCCC2)cn1Cc1nc(-c2ccccc2)no1,-5.62%,
COc1ccc(/C=C/c2noc(-c3ccccc3OC(C)=O)n2)cc1,,2.24 µM (active)
CCOc1ccc(Nc2nc(Cl)nc(N3CCN(c4ccc(OC)cc4)CC3)n2)cc1,-7.09%,
O=c1c(-c2ccccc2)coc2c(CN3CCOCC3)c(O)ccc12,0.818%,
O=C(c1c(F)cccc1F)N1CCN(S(=O)(=O)c2ccc3c(c2)OCCO3)CC1,-0.698%,
CC(=O)c1ccc2c(c1)OCCOCCOc1ccc(C(C)=O)cc1OCCOCCO2,0.828%,
Cc1c(C(=O)Nc2ccccn2)oc2ccc(Br)cc12,,3.55 µM (active)
O=C(OCc1nnc(-c2ccccc2)o1)c1ccc2c(c1)C(=O)N(CCc1ccccc1)C2=O,-10.1%,
COc1ccc(-c2cc(C(=O)NCCCN3CCCC3=O)c3ccccc3n2)cc1OC,8.83%,
Cc1noc(C)c1/C=N/Nc1ccc2ccccc2n1,,0.708 µM (active)
COc1ccc(C)cc1NC(=O)CCCN1C(=O)NC(C)(C)C1=O,2.01%,
Cc1ccc(Cn2ccc(NC(=O)C3C4CCC(C4)C3C(=O)O)n2)cc1 (stereo unspecified),-0.0059%,
CCOC(=O)c1sc(N)c(C#N)c1COC(=O)C1=COCCO1,0.625%,
Cc1nc(-c2ccc([N+](=O)[O-])cc2)c(-c2ccccc2)o1,0.201%,
O=C(COC(=O)c1ccc(Oc2ccccc2)cc1)Nc1nnc(-c2ccccc2)o1,-3.52%,
O=C(Nc1cc(S(=O)(=O)N2CCOCC2)ccc1OCC(F)(F)F)c1ccc(N2CCCC2=O)cc1,0.24%,
O=C(Nc1ccccc1)N1CCC(C(=O)N2CCN(Cc3ccccc3)CC2)CC1,7.55%,
O=C(NNc1ncnc2c1cnn2-c1ccccc1)c1ccco1,-4.14%,
CC1CCCN(C(=O)c2cc(-c3ccco3)nc3ccccc23)C1 (stereo unspecified),-3.82%,
COc1ccc(OC)c(S(=O)(=O)Nc2c(C)nn(C)c2C)c1,-1.82%,
CCCCN(CC(=O)Nc1cccc(S(=O)(=O)N2CCCC2)c1)Cc1nc2ccccc2c(=O)[nH]1,-5.14%,
CC1CCCCC12NC(=O)N(CC(=O)OCC(=O)NCc1ccc(F)cc1)C2=O (stereo unspecified),-4.59%,
Cc1ccc(S(=O)(=O)N2CCCCC2)cc1NC(=O)[C@@H]1CCCN1C(=O)c1cccs1,-3.33%,
N/C(=N\OC(=O)N1c2ccccc2Sc2ccccc21)c1ccc(Br)cc1,-1.25%,
